Assay results from PubChem BioAssay AID720706 (Broad Institute, 2013).
“And” between values parts separate entries of the source, which are not always exact repeats. Identical values can stand only once. Hit rate of the full screen: of about 350,000 compounds, about 5,500 (1.6%) were called active.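 Rule for the calls: active = significant combined selectivity score with lowered wild-type GFP, culture density cut under 30%, mutant RFP and density less affected; inactive = any of these conditions unmet.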 Many of the other results were omitted from the sample, so actives are more common in it than they were.

Test: GFP drop in mixed WT/humanized-ribosome E. coli culture – GFP/RFP fluorescence, OD600, single point, bacterial rRNA inhibitor project, primary screen (AID 720706)
Conditions: E. coli WT GFP vs humanized-ribosome RFP mutants, 24 h; GFP signal change (wild-type ribosome): stronger effect = lower value, concentration not given here unless noted; OD600 change: measured here: OD600 growth unless noted; RFP signal change: measured here: RFP humanized mutant strains, concentration not given here unless noted

Row | Compound | GFP signal change (wild-type ribosome) | OD600 change | RFP signal change
1 | O=C(CN1CCCC1=O)NCCc1ccccc1 | 13.1% (inactive) | 9.85% | 2.04%
2 | COC(=O)[C@@H]1[C@@H](CO)[C@@H]2Cn3c(ccc(C4=CCCCC4)c3=O)[C@H]1N2CC1CC1 | -0.199% (inactive) | -2.21% | -0.887%
3 | O=C(Cc1ccccc1)N1CCCCN2[C@H](C1)[C@H](c1ccc(C#CC3(O)CCCC3)cc1)[C@@H]2CO | -0.103% (inactive) | -5.65% | -2.06%
4 | C/C=C/c1ccc(C2[C@@H]3CN(S(C)(=O)=O)C[C@H]2N3)cc1 (stereo not given in full) | 0.848% [stronger effect = lower value, DMSO median 0, no signal -100] (inactive) | 10.1% [measured here: OD600 growth, DMSO median 0, no signal -100] | 0.743% [measured here: RFP humanized mutant strains, DMSO median 0, no signal -100, concentration not given here]
5 | CC12CCC3C(CCC4CC(=O)CCC43C)C1CC(=NO)C2=O (stereo not given) | -22% (active) | -9.98% | 4.28%
6 | O=C1CC(=O)N(Cc2ccccc2)C(=O)N1CCCCCCN1C(=O)CC(=O)N(Cc2ccccc2)C1=O | -23.4% (active) | 8% | -3.78%
7 | O=C(O)[C@H]1[C@H](CO)[C@H]2Cn3c(cccc3=O)[C@@H]1N2C(=O)c1ccccc1 | 2.42% (inactive) | 7.83% | -1.92%
8 | COc1cccc(-c2ccc3n(c2=O)C[C@@H]2[C@@H](CO)[C@H](C(=O)O)[C@H]3N2C(=O)c2cnccn2)c1 | 0.18% (inactive) | 2.71% | -2.44%
9 | COc1ccccc1CN1[C@@H](CO)[C@@H](c2ccccc2)C12CN(C(=O)Cc1ccccc1)C2 | -13.7% [stronger effect = lower value, DMSO median 0, no signal -100] (inactive) | -27.1% [measured here: OD600 growth, DMSO median 0, no signal -100] | -0.899% [measured here: RFP humanized mutant strains, DMSO median 0, no signal -100, concentration not given here]
10 | CCC(C)NC1(c2ccccc2)CCCCC1 (stereo not given) | 11.4% (inactive) | 7.39% | 4.1%
11 | FC(F)(F)CN1CC2C(c3ccc(Br)cc3)C(C1)N2CC1CC1 (stereo not given) | -5.85% [stronger effect = lower value, DMSO median 0, no signal -100] (inactive) | -3.54% [measured here: OD600 growth, DMSO median 0, no signal -100] | -0.25% [measured here: RFP humanized mutant strains, DMSO median 0, no signal -100, concentration not given here]
12 | O=C(Cc1ccncc1)N1CCCCN2[C@H](CO)[C@@H](c3ccc(C#CC4(O)CCCC4)cc3)[C@H]2C1 | 5.65% (inactive) | 9.16% | 1.41%
13 | COC(=O)[C@@H]1[C@@H](CO)[C@@H]2Cn3c(ccc(-c4ccc(F)cc4)c3=O)[C@H]1N2C(C)=O | -1.54% (inactive) | -1.06% | -2.02%
14 | Cc1ncoc1C(=O)NCC1=C(c2cccc3ccccc23)C[C@@H]2CC[C@H]1N2Cc1ccco1 | 5.41% (inactive) | -0.665% | -7.54%
15 | CS(=O)(=O)N1CCC2CCNC2C1 (stereo not given) | -44.3% [stronger effect = lower value, DMSO median 0, no signal -100] (inactive) | -74.4% [measured here: OD600 growth, DMSO median 0, no signal -100] | -13% [measured here: RFP humanized mutant strains, DMSO median 0, no signal -100, concentration not given here]
16 | CN(C)CC1Oc2ccccc2OC1(O)c1ccccc1 (stereo not given) | -40.9% (active) | -11.5% | -12.2%
17 | C[C@]12CCC3C(CC[C@H]4[C@H](O)[C@H](O)CC[C@]34C)C1CCC2=O (stereo not given in full) | -22.2% (inactive) | -18.8% | 3.96%
18 | Brc1ccc2c(c1)CNCc1cnnn1-2 | 21.4% [stronger effect = lower value, DMSO median 0, no signal -100] (inactive) | 6.17% [measured here: OD600 growth, DMSO median 0, no signal -100] | 0.786% [measured here: RFP humanized mutant strains, DMSO median 0, no signal -100, concentration not given here]
19 | O=[N+]([O-])c1cnc2ccc3ccccc3c2c1 | -67.7% (inactive) | -75.7% | -31.1%
20 | O=S(=O)(c1ccccc1)N1CCC2CCNC2C1 (stereo not given) | 32.8% [stronger effect = lower value, DMSO median 0, no signal -100] (inactive) | 20.2% [measured here: OD600 growth, DMSO median 0, no signal -100] | 4.31% [measured here: RFP humanized mutant strains, DMSO median 0, no signal -100, concentration not given here]
21 | CCN(CC)c1ccc([N+](=O)[O-])c2cccnc12 | -44.1% (inactive) | -57.8% | -2.59%
22 | CCOc1ccc(-c2cc(C)[n+](CCN(CC)CC)c(-c3ccc(OCC)cc3)c2)cc1 | -47.8% (active) | -15.2% | -13.2%
23 | C=CCN1[C@@H]2CN(S(C)(=O)=O)C[C@H]1C2c1ccc(Br)cc1 (stereo not given in full) | 0.44% [stronger effect = lower value, DMSO median 0, no signal -100] (inactive) | -2.24% [measured here: OD600 growth, DMSO median 0, no signal -100] | 0.309% [measured here: RFP humanized mutant strains, DMSO median 0, no signal -100, concentration not given here]
24 | CC(=O)N1C[C@@H]2C(c3ccc(Br)cc3)[C@H](C1)N2C (stereo not given in full) | -0.325% [stronger effect = lower value, DMSO median 0, no signal -100] (inactive) and 1.25% [stronger effect = lower value, DMSO median 0, no signal -100] (inactive) | 4.6% [measured here: OD600 growth, DMSO median 0, no signal -100] and 7.11% [measured here: OD600 growth, DMSO median 0, no signal -100] | -3.94% [measured here: RFP humanized mutant strains, DMSO median 0, no signal -100, concentration not given here] and 0.471% [measured here: RFP humanized mutant strains, DMSO median 0, no signal -100, concentration not given here]
25 | COC(=O)[C@@H]1[C@@H](CO)[C@@H]2Cn3c(ccc(-c4cccc(C(=O)N(C)C)c4)c3=O)[C@H]1N2C(=O)NC(C)C | 1.25% (inactive) | 8.61% | -0.784%
26 | C[C@]12CCC3C(CC[C@H]4C[C@@H](O)CC[C@]34C)C1C[C@@H](O)[C@H]2O (stereo not given in full) | -1.03% (inactive) | 2.49% | 0.13%
27 | FC(F)(F)CN1CC2NC(C1)C2c1ccc(Br)cc1 (stereo not given) | -1.54% [stronger effect = lower value, DMSO median 0, no signal -100] (inactive) | -0.568% [measured here: OD600 growth, DMSO median 0, no signal -100] | -0.0575% [measured here: RFP humanized mutant strains, DMSO median 0, no signal -100, concentration not given here]
28 | Clc1ccc([C@@H]2CC3CCC2N3)cn1 (stereo not given in full) | 0.922% [stronger effect = lower value, DMSO median 0, no signal -100] (inactive) | -1.31% [measured here: OD600 growth, DMSO median 0, no signal -100] | -1.9% [measured here: RFP humanized mutant strains, DMSO median 0, no signal -100, concentration not given here]
29 | C/C(=N/O)c1ccc2ccc3ccccc3c2c1 | -48% (active) | -16.4% | -10.4%
30 | CN(c1ccccc1)c1ccc([N+](=O)[O-])c2nonc12 | -8.38% (active) | -3.73% | -4.23%
